KCNQ2 enhance = enhances the rat KCNQ2 potassium channel | hit rate 0.54% among 310,000 | B-score at 10 µM | CHO-K1 KCNQ2, FluxOR thallium flux fluorescence; hits give high values | AID 2239 | O88943;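 active means fluorescence ratio B-score at least 3 SD of library B-scores, with initial fluorescence B-score within 3 of them, cut at about 5.3 in these data; same plate scores as AID 2156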;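 further: B-score of peak minus minimum over baseline fluorescence ratio after K+ and Tl+ stimulus; positive B-score means potentiation of KCNQ2 with more thallium influx and brighter signal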
KCNQ2 inh = blocks the rat KCNQ2 potassium channel; O88943; B-score at 10 µM; CHO-K1 KCNQ2, FluxOR thallium flux, 20 min; hits give low values; hit rate 1.1% among 310,000; AID 2156;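 active means fluorescence ratio B-score at most minus 3 library SDs, with starting brightness B-score within 2 library SDs, cut at about -5.5 in these data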
KCNQ2 block conf = confirmation of rat KCNQ2 potassium channel inhibitors; shares compounds with KCNQ2 inh; KCNQ2-expressing cells, thallium flux, inhibition; hits give low values; activity change, negative = inhibition, % at 10 µM; hit rate 57% among 1,000; AID 493025;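 further: 0% = vehicle wells and values are ratio percent relative to vehicle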
KCNQ1 spec = KCNQ2 inhibitor that also affects human KCNQ1 channel. hit rate 15% among 1,000. KCNQ1-expressing cells, FluxOR thallium flux fluorescence; hits give low values. AID 493026. activity change, negative = inhibition, % at 10 µM. shares compounds with KCNQ2 inh;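 active means activity change at least 3 SD of negative controls below their mean in both duplicate wells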;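 further: CHO cells stably transfected with KCNQ1 and depolarized by potassium stimulus; peak minus minimum fluorescence over baseline after thallium addition; 0% = vehicle negative control and -100% = blank without thallium stimulus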
CHO Tl ctr = activity in parental CHO cells lacking KCNQ2; shares compounds with KCNQ2 inh; thallium flux counter-screen; hits give low values; activity change, % at 10 µM; hit rate 14% among 1,000; AID 493029;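 further: 0% = vehicle negative controls with stimulus buffer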
KCNQ2 patch conf = confirmation of rat KCNQ2 potassium channel inhibitors. shares compounds with KCNQ2 inh. KCNQ2-expressing cells, automated patch clamp current. calls only at 10 µM. hit rate 49% among 550. AID 588531
Kir21 conf inh = confirmation of mouse Kir2.1 potassium channel inhibitors. Kir2.1-expressing cells, FluxOR thallium flux fluorescence; hits give low values. hit rate 41% among 2,300. shares compounds with KCNQ2 enhance. AID 2032. Tl flux remaining, % of negative control (hits give low values), % at 10 µM;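 active means Primary-screen hit whose thallium flux fell at least 3 control SD below untreated wells in both duplicates, with normal baseline fluorescence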;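 further: 0% = blank wells without stimulus and 100% = stimulated no-compound controls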
Target sequence (P35561 whole entry, looked up): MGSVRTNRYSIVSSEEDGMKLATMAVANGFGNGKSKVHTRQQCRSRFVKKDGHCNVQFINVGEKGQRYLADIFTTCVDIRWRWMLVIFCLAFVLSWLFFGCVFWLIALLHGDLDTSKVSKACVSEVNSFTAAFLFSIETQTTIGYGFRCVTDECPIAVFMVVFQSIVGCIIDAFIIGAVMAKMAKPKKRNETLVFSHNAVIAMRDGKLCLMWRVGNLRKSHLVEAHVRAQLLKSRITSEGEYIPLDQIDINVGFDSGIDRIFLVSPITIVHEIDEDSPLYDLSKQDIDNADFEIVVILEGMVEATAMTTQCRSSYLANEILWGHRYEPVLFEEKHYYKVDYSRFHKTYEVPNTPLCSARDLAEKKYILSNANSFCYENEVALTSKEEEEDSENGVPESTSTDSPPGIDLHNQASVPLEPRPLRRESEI
HEK293 ctr = counter-screen for Kir2.1 inhibitors: effect in parental HEK293 cells. shares compounds with KCNQ2 enhance. FluxOR thallium flux fluorescence; 0% = unstimulated blank wells. FluxOR signal as % of negative control (100 = no effect), % at 10 µM. hit rate 19% among 2,300;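 active means dye signal at least 3 control SD above or below untreated wells in both duplicates, raw fluorescence within 3, either direction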;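 further: percent is based on the flux ratio of peak minus minimum fluorescence over baseline F0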
CHO-K1 Tl ctr = parental CHO-K1 activity in KCNQ2 potentiator counter-screen | parental CHO-K1 cells, FluxOR thallium flux fluorescence; zero = vehicle mean+3SD, 100% = vehicle-minus-blank window | activity increase over 3SD of controls, % at 10 µM | shares compounds with KCNQ2 enhance | hit rate 43% among 1,200 | AID 2282;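 active means signal rise of at least 3 SD above the untreated control mean, in both duplicate wells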;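 further: counter screen of KCNQ2 potentiator hits so any rise reflects channel-independent effects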
KCNQ1 pot spec = tests whether KCNQ2 potentiators also act on human KCNQ1. shares compounds with KCNQ2 enhance. CHO KCNQ1 stable, FluxOR thallium flux fluorescence; beyond 3SD, as % of vehicle-control signal. activation over 3SD threshold, % at 10 µM. hit rate 28% among 1,200;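 active means fluorescence ratio rise of at least 3 SD of vehicle wells above their mean, in both replicate wells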;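 further: 0% = vehicle mean plus 3 SD and 100% = vehicle minus unstimulated blank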
KCNQ2 pot confirm = confirmation of rat KCNQ2 potassium channel potentiators. shares compounds with KCNQ2 enhance. CHO-KCNQ2 cells, FluxOR thallium flux fluorescence. potentiation, less the hit threshold, % at 10 µM. hit rate 68% among 1,200;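 active means fluorescence ratio rising 3 SD or more over the vehicle control mean in both replicates, plus primary screen hit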;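 further: peak minus minimum thallium fluorescence divided by baseline after K/Tl stimulus; 0% = vehicle mean plus 3 SD and 100% = vehicle minus unstimulated blank difference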
Kir2-1 sel = selectivity of KCNQ2 potentiators: effect on mouse Kir2.1 | AID 2345 | HEK293 Kir2.1, FluxOR thallium flux fluorescence | shares compounds with KCNQ2 enhance | hit rate 2% among 1,200 | activity over 3SD threshold, % at 10 µM;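 active means fluorescence ratio rise of at least 3 SD above the vehicle-control mean, seen in both replicates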;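 further: 0% = vehicle mean plus 3 SD and 100% = vehicle minus no-stimulus blank window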
An asterisk follows results filed as active; ! = repeats disagree. Sampled rows, rich in hits. Any-hit rate of the full collection: about 1.6%. Unless noted, how the calls were made is not given here.

`CN1CCN(S(=O)(=O)Cc2ccc(Cl)cc2)CC1` gave KCNQ2 enhance 1.7 and KCNQ2 inh inactive.
For CCC(C)(C)c1ccc(OCCCC[n+]2cccc(C)c2)c(C(C)(C)CC)c1 the results were KCNQ2 enhance -8.4, KCNQ2 inh -8.4*, KCNQ2 block conf inactive, KCNQ1 spec inactive, CHO Tl ctr inactive, Kir21 conf inh 33%* and HEK293 ctr inactive.
For FC(F)(F)Oc1ccc(NC(=S)Nc2ccccc2N2CCOCC2)cc1 the results were KCNQ2 enhance 0.32 and KCNQ2 inh inactive.
Screening O=C(Nc1ccccc1)NC1CCCCCCC1 returned KCNQ2 enhance 0.03 and KCNQ2 inh inactive.
For O=C(/C=C/c1ccc(Cl)cc1)c1cccnc1 the results were KCNQ2 enhance -7.6, KCNQ2 inh -7.6*, KCNQ2 block conf -28%*, KCNQ1 spec inactive, CHO Tl ctr inactive, KCNQ2 patch conf inactive, Kir21 conf inh 68%* and HEK293 ctr inactive.
For COc1ccc(OCC(=O)N/N=C2\CCCc3ccccc32)cc1 the results were KCNQ2 inh inactive.
`c1csc(C(c2nnnn2C2CCCCC2)N2CCCC3(CCCCC3)C2)c1` (configuration not stated) gave KCNQ2 inh inactive.
O=C(N[C@H](C(=O)O)c1ccccc1)C1CCC(Cn2nnc3ccccc3c2=O)CC1 (some centres not stated) was read as KCNQ2 inh inactive.
For CC1=CC(C)(C)n2c(O)c(N=N)c3c(C)ccc1c32 the results were KCNQ2 enhance 5.3*, KCNQ2 inh inactive, Kir21 conf inh inactive, HEK293 ctr inactive, CHO-K1 Tl ctr 54*, KCNQ1 pot spec -9, KCNQ2 pot confirm -15 and Kir2-1 sel -21.
For CC1CCN(c2nc(CN3CCCCC3)nc3scc(-c4ccccc4)c23)CC1 the results were KCNQ2 inh inactive.
For CCOc1cc(/C=N/N=C(N)N)ccc1OCc1ccc(Cl)cc1 the results were KCNQ2 enhance -10, KCNQ2 inh -10*, KCNQ2 block conf inactive, KCNQ1 spec inactive, CHO Tl ctr inactive, Kir21 conf inh 62%* and HEK293 ctr inactive.
`N=C(N)SCc1cn(-c2ccccc2)nc1-c1ccc(Br)cc1` gave KCNQ2 enhance -12, KCNQ2 inh -12*, KCNQ2 block conf inactive, KCNQ1 spec inactive, CHO Tl ctr inactive, Kir21 conf inh 13%* and HEK293 ctr 56%*.
CC1(NC(=O)CCc2nc3ccccc3c(=O)[nH]2)CCS(=O)(=O)C1 (configuration not stated) was read as KCNQ2 inh inactive.
For Cc1onc(-c2ccccc2)c1C(=O)N(Cc1ccco1)Cc1cccs1 the results were KCNQ2 enhance 0.39 and KCNQ2 inh inactive.
For COc1ccc(-c2n(CC(=O)OC3CC(C)CCC3C(C)C)c3ccccc3[n+]2C)cc1 (configuration not stated) the results were KCNQ2 enhance -11, KCNQ2 inh -11*, KCNQ2 block conf -34%*, KCNQ1 spec inactive, CHO Tl ctr inactive, KCNQ2 patch conf active, Kir21 conf inh inactive and HEK293 ctr inactive.
Screening CC(=O)c1cccc(NC(=O)c2ccoc2C)c1 returned KCNQ2 enhance 2.1 and KCNQ2 inh inactive.
CCCOc1ccc(C(=O)NNC(=S)NC(C)=O)cc1 was read as KCNQ2 enhance 0.83 and KCNQ2 inh inactive.
Screening CCc1ccc(C(O)(CNCc2ccccc2)c2ccccc2)cc1 (configuration not stated) returned KCNQ2 enhance -6.9, KCNQ2 inh -6.9*, KCNQ2 block conf -32%*, KCNQ1 spec -36%*, CHO Tl ctr -28%*, KCNQ2 patch conf inactive, Kir21 conf inh 69%* and HEK293 ctr inactive.
CCC(C(=O)Nc1ccc(C(=O)Nc2ccccc2C(=O)O)cc1)c1ccccc1 (configuration not stated) was read as KCNQ2 inh inactive.
For O=C(O)CC(Cc1ccccc1)c1ccc2c(c1)OCO2 (configuration not stated) the results were KCNQ2 inh inactive.
For CC(C)Cn1c(SCC(=O)Nc2cc(Cl)c(Cl)cc2Cl)nc(O)cc1=O the results were KCNQ2 inh inactive.
Screening CC(Oc1ccccc1F)C(=O)NNC(=O)CCNC(=O)c1ccccc1Cl (configuration not stated) returned KCNQ2 enhance 0.12 and KCNQ2 inh inactive.
CC[C@@H](C)[C@H](CNC)NC[C@@H](Cc1cccc2ccccc12)NCCc1cccc(C(F)(F)F)c1 was read as KCNQ2 enhance -8.5, KCNQ2 inh -8.5*, KCNQ2 block conf -29%*, KCNQ1 spec inactive, CHO Tl ctr inactive, KCNQ2 patch conf inactive, Kir21 conf inh 22%* and HEK293 ctr inactive.
CCOC(=O)c1c(-c2ccc(-c3ccccc3)cc2)csc1NC(=O)CCN1CCOCC1 was read as KCNQ2 enhance 1.2 and KCNQ2 inh inactive.
NC1=NC[C@H](c2ccccc2)N1CCCCC1CCCCC1 was read as KCNQ2 inh inactive, Kir21 conf inh 38%* and HEK293 ctr inactive.
Screening CCOC(=O)N1CCN(C(=O)c2cc(COc3cccc(C(F)(F)F)c3)on2)CC1 returned KCNQ2 enhance 0.66 and KCNQ2 inh inactive.
CCn1c(CNc2cccc(Cl)c2)nnc1SCC(=O)OC1CCCCC1 was read as KCNQ2 inh inactive.
Screening CN1CCN(C(=O)/C=C/c2ccc(C#N)cc2)CC1 returned KCNQ2 enhance 1.6 and KCNQ2 inh inactive.
